The source made the active and inactive calls. Rule for the calls: active = hit-call score of the fitted dose curve at least 0.9, where 1 is the maximum; inactive = score below 0.9.

Holding throughout (details): mRNA level, 48 h; actives raise or lower the signal
Read-out in assay [1]: Interleukin 6 Receptor (IL6R), IL6R (gene 3570)
In words: LTEA_HepaRG_IL6R: Life Technologies and Expression Analysis (LTEA) Assay for Interleukin 6 Receptor (IL6R) using HepaRG (AID 2283510). In outline:
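Differentiated human HepaRG cells, plated 48 h then switched to serum-free induction medium, were dosed in duplicate for 48 h at eight half-log concentrations up to 100 uM in 0.5% DMSO. IL6R mRNA quantified by qRT-PCR, normalized to ACTB/GAPDH/POLR2A; bidirectional fit versus DMSO.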

Read-out in assay [2]: Potassium channel subfamily K member 1 (KCNK1), KCNK1 (gene 3775)
Kind of assay: LTEA_HepaRG_KCNK1: Life Technologies and Expression Analysis (LTEA) Assay for Potassium channel subfamily K member 1 (KCNK1) using HepaRG (AID 2283511). In outline:
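Differentiated human HepaRG cells in serum-free induction medium were exposed in duplicate for 48 h to 8 half-log concentrations up to 100 uM in 0.5% DMSO. KCNK1 mRNA was measured by TaqMan qRT-PCR, normalized to ACTB, GAPDH and POLR2A, and fitted bidirectionally versus DMSO.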

Read-out in assay [3]: Keratin 19 (KRT19), KRT19 (gene 3880)
In words: LTEA_HepaRG_KRT19: Life Technologies and Expression Analysis (LTEA) Assay for Keratin 19 (KRT19) using HepaRG (AID 2283512). Summed up:
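HepaRG, 48 h chemical exposure, 8-pt half-log CRC from 100 uM, 0.5% DMSO vehicle, duplicates. Readout: TaqMan qRT-PCR of KRT19 mRNA, housekeeping-normalized (ACTB/GAPDH/POLR2A). Bidirectional fit vs DMSO baseline.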

Read-out in assay [4]: JUN Transcription Factor, JUN (gene 3725)
In words: LTEA_HepaRG_JUN: Life Technologies and Expression Analysis (LTEA) Assay for JUN Transcription Factor using HepaRG (AID 2283513). In outline: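 Differentiated HepaRG cells were exposed to chemicals for 48 h in serum-free induction medium, 8 concentrations from 100 uM in half-log steps, 0.5% DMSO vehicle, in duplicate. JUN mRNA was quantified by TaqMan qRT-PCR, normalized to ACTB, GAPDH, POLR2A.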

Read-out in assay [5]: Lipase C (LIPC), LIPC (gene 3990)
Kind of assay: LTEA_HepaRG_LIPC: Life Technologies and Expression Analysis (LTEA) Assay for Lipase C (LIPC) using HepaRG (AID 2283514). In outline: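 Differentiated human HepaRG cells in serum-free induction medium were exposed in duplicate for 48 h to eight concentrations (top 100 uM, half-log steps, 0.5% DMSO). LIPC mRNA was quantified by TaqMan qRT-PCR, normalized to ACTB, GAPDH and POLR2A, with bidirectional fitting versus DMSO.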

Read-out in assay [6]: Lipoprotein lipase (LPL), LPL (gene 4023)
Kind of assay: LTEA_HepaRG_LPL: Life Technologies and Expression Analysis (LTEA) Assay for Lipoprotein lipase (LPL) using HepaRG (AID 2283515). Summed up: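 Differentiated human HepaRG cells in serum-free induction medium were exposed in duplicate for 48 h to eight half-log concentrations (top 100 uM) in 0.5% DMSO. LPL mRNA was quantified by TaqMan qRT-PCR, normalized to ACTB, GAPDH and POLR2A.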

Read-out in assay [7]: MicroRNA 122 (MIR122), gene 406906
Kind of assay: LTEA_HepaRG_MIR122: Life Technologies and Expression Analysis (LTEA) Assay for MicroRNA 122 (MIR122) using HepaRG (AID 2283516). Note: the transcript read is the microRNA miR-122. In outline:
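Differentiated human HepaRG cells were exposed 48 h in serum-free induction medium to eight half-log concentrations (top 100 uM, 0.5% DMSO). Transcript level was measured by TaqMan qRT-PCR, normalized to ACTB, GAPDH and POLR2A, and fitted bidirectionally versus DMSO.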

Read-out in assay [8]: matrix metalloproteinase-10 (MMP10), MMP10 (gene 4319)
Kind of assay: LTEA_HepaRG_MMP10: Life Technologies and Expression Analysis (LTEA) Assay for matrix metalloproteinase-10 (MMP10) using HepaRG (AID 2283517). Summed up: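 HepaRG, collagen I, ~100,000 cells/well; serum-free induction medium; 48 h exposure, duplicate, 8-pt half-log to 100 uM, 0.5% DMSO. Readout: TaqMan qRT-PCR, normalized to ACTB/GAPDH/POLR2A; bidirectional fit vs DMSO.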

Read-out in the next assay: MYC, MYC (gene 4609)
Kind of assay: LTEA_HepaRG_MYC: Life Technologies and Expression Analysis (LTEA) Assay for MYC using HepaRG (AID 2283518). Summed up: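 qRT-PCR read-out of MYC transcript (Fluidigm TaqMan, housekeeping-normalized) after 48 h chemical exposure of HepaRG cells; eight concentrations, top 100 uM, half-log steps. Bidirectional curve fitting against 0.5% DMSO vehicle baseline.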

Read-out in assay [9]: matrix metalloproteinase-3 (MMP3), MMP3 (gene 4314)
Kind of assay: LTEA_HepaRG_MMP3: Life Technologies and Expression Analysis (LTEA) Assay for matrix metalloproteinase-3 (MMP3) using HepaRG (AID 2283519). Summed up: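 Differentiated human HepaRG cells, plated 48 h on collagen I, were exposed in duplicate for 48 h in serum-free induction medium to eight half-log concentrations up to 100 uM in 0.5% DMSO. MMP3 mRNA was quantified by TaqMan qRT-PCR, normalised to ACTB, GAPDH and POLR2A.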

Read-out in assay [10]: Paternally Expressed 10 (PEG10), PEG10 (gene 23089)
Kind of assay: LTEA_HepaRG_PEG10: Life Technologies and Expression Analysis (LTEA) Assay for Paternally Expressed 10 (PEG10) using HepaRG (AID 2283520). In outline: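 Differentiated HepaRG cells, plated 48 h then switched to serum-free induction medium, were exposed in duplicate for 48 h to eight half-log concentrations topping at 100 uM in 0.5% DMSO. PEG10 mRNA was quantified by TaqMan qRT-PCR, normalised to ACTB, GAPDH and POLR2A.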

Read-out in assay [11]: Protein phosphatase 2A (PPP2R4), PTPA (gene 5524)
Kind of assay: LTEA_HepaRG_PPP2R4: Life Technologies and Expression Analysis (LTEA) Assay for Protein phosphatase 2A (PPP2R4) using HepaRG (AID 2283522). In outline: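 Differentiated HepaRG cells in serum-free induction medium were exposed in duplicate for 48 h to eight concentrations, top 100 uM with half-log dilutions, in 0.5% DMSO. PPP2R4 mRNA was quantified by TaqMan qRT-PCR, normalized to ACTB, GAPDH and POLR2A.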

Read-out in assay [12]: Phosphatase and tensin (PTEN), PTEN (gene 5728)
Kind of assay: LTEA_HepaRG_PTEN: Life Technologies and Expression Analysis (LTEA) Assay for Phosphatase and tensin (PTEN) using HepaRG (AID 2283523). Summed up: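 Differentiated human HepaRG cells, plated 48 h then switched to serum-free induction medium, were exposed in duplicate for 48 h to eight half-log concentrations up to 100 uM in 0.5% DMSO. PTEN mRNA measured by TaqMan qRT-PCR, normalized to ACTB/GAPDH/POLR2A, bidirectional fit versus DMSO.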

Read-out in assay [13]: solute carrier (SLC22A1), SLC22A1 (gene 6580)
In words: LTEA_HepaRG_SLC22A1: Life Technologies and Expression Analysis (LTEA) Assay for solute carrier (SLC22A1) using HepaRG (AID 2283524). In outline: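 Human HepaRG cells were plated 48 h, switched to serum-free induction medium, then exposed in duplicate for 48 h to 8-point half-log series from 100 uM in 0.5% DMSO. SLC22A1 mRNA measured by qRT-PCR, normalized to ACTB/GAPDH/POLR2A, fitted bidirectionally versus DMSO.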

Read-out in assay [14]: Pyruvate Dehydrogenase Kinase 4 (PDK4), PDK4 (gene 5166)
Kind of assay: LTEA_HepaRG_PDK4: Life Technologies and Expression Analysis (LTEA) Assay for Pyruvate Dehydrogenase Kinase 4 (PDK4) using HepaRG (AID 2283525). Summed up: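 Differentiated human HepaRG cells, pre-cultured 48 h, were exposed in duplicate for 48 h in serum-free induction medium to eight half-log concentrations up to 100 uM in 0.5% DMSO. PDK4 mRNA was quantified by qRT-PCR, normalized to ACTB, GAPDH and POLR2A, bidirectional fitting versus DMSO.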

Read-out in assay [15]: NAD(P)H dehydrogenase [quinone] 1 (NQO1), NQO1 (gene 1728)
Kind of assay: LTEA_HepaRG_NQO1: Life Technologies and Expression Analysis (LTEA) Assay for NAD(P)H dehydrogenase [quinone] 1 (NQO1) using HepaRG (AID 2283526). In outline: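 Differentiated HepaRG cells, plated 48 h and then switched to serum-free induction medium, were exposed in duplicate for 48 h to 8-point half-log concentrations up to 100 uM in 0.5% DMSO. mRNA measured by qRT-PCR, normalized to ACTB, GAPDH, POLR2A; bidirectional fit versus DMSO.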

Read-out in assay [16]: Nuclear factor erythroid 2-related factor 2 (Homo sapiens) (UniProt Q16236)
In words: LTEA_HepaRG_NFE2L2: Life Technologies and Expression Analysis (LTEA) Assay for Nuclear factor erythroid 2-related factor 2 (NFE2L2) Transcription Factor using HepaRG (AID 2283527). In outline:
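Differentiated human HepaRG cells in serum-free induction medium were exposed for 48 h to eight concentrations (top 100 uM, half-log dilutions, 0.5% DMSO), in duplicate. NFE2L2 mRNA was quantified by TaqMan qRT-PCR, normalized to ACTB, GAPDH and POLR2A, with bidirectional fitting versus DMSO.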

Read-out in assay [17]: succinate dehydrogenase complex iron sulfur subunit B (SDHB), SDHB (gene 6390)
In words: LTEA_HepaRG_SDHB: Life Technologies and Expression Analysis (LTEA) Assay for succinate dehydrogenase complex iron sulfur subunit B (SDHB) using HepaRG (AID 2283528). In outline: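 SDHB transcript level read by TaqMan qRT-PCR, housekeeping-normalised (ACTB, GAPDH, POLR2A), after 48 h chemical treatment of plated HepaRG cells; eight concentrations top 100 uM, half-log steps, 0.5% DMSO, duplicates; fitted both directions against DMSO.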

Read-out in assay [18]: Signal transducer and activator of transcription 3 (Homo sapiens) (UniProt P40763)
In words: LTEA_HepaRG_STAT3: Life Technologies and Expression Analysis (LTEA) Assay for Signal transducer and activator of transcription (STAT3) using HepaRG (AID 2283529). In outline: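 Differentiated human HepaRG cells in serum-free induction medium were exposed in duplicate for 48 h to eight half-log concentrations up to 100 uM in 0.5% DMSO. STAT3 mRNA was quantified by TaqMan qRT-PCR, normalized to ACTB, GAPDH and POLR2A, and fitted bidirectionally against DMSO.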

Read-out in assay [19]: Nuclear factor NF-kappa-B p105 subunit (Homo sapiens) (UniProt P19838)
In words: LTEA_HepaRG_NFKB1: Life Technologies and Expression Analysis (LTEA) Assay for Nuclear Factor Kappa B Subunit 1 (NFKB1) using HepaRG (AID 2283521). In outline:
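NFKB1 transcript was measured by TaqMan qRT-PCR on Fluidigm arrays, normalised to three housekeeping genes and fitted in both directions against 0.5% DMSO. HepaRG cells were dosed in duplicate for 48 h in serum-free induction medium, eight half-log steps from 100 uM.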

Nuclear factor erythroid 2-related factor 2 (Homo sapiens), sequence (Q16236 whole entry, looked up): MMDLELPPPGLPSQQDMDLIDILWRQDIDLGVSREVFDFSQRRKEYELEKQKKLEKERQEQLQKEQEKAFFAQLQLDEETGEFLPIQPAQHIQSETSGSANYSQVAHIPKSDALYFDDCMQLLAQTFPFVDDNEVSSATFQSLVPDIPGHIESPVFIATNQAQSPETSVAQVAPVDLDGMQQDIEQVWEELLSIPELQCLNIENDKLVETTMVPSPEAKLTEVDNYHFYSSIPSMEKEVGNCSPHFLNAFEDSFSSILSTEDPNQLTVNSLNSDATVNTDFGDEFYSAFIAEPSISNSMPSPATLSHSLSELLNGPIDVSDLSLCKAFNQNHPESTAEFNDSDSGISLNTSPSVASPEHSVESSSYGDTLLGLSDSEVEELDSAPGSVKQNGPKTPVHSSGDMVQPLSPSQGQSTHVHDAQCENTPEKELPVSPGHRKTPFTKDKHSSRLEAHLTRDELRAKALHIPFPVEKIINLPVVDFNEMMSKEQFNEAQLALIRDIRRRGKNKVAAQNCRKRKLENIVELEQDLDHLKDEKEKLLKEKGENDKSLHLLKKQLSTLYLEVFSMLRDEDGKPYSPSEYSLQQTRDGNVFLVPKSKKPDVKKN
Signal transducer and activator of transcription 3 (Homo sapiens), sequence (P40763 whole entry, looked up): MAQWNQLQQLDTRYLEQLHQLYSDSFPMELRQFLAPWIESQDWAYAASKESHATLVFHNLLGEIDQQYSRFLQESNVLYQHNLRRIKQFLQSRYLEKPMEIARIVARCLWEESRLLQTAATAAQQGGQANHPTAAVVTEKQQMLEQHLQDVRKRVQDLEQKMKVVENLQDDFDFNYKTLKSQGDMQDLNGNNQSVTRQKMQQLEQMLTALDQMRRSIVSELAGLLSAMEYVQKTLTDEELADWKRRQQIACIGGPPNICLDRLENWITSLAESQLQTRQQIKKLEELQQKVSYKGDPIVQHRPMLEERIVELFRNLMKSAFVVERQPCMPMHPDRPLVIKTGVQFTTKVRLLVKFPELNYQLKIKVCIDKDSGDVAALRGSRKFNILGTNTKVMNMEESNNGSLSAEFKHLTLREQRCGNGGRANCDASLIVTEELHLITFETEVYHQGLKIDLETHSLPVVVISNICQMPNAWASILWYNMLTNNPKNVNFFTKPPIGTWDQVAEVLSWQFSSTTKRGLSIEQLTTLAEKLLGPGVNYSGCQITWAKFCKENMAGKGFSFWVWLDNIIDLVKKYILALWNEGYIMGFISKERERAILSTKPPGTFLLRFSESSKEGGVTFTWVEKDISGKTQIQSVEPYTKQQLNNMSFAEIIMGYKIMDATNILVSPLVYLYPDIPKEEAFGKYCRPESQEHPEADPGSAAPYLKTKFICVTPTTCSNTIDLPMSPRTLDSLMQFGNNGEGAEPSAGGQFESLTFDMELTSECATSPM
Nuclear factor NF-kappa-B p105 subunit (Homo sapiens), sequence (P19838 whole entry, looked up): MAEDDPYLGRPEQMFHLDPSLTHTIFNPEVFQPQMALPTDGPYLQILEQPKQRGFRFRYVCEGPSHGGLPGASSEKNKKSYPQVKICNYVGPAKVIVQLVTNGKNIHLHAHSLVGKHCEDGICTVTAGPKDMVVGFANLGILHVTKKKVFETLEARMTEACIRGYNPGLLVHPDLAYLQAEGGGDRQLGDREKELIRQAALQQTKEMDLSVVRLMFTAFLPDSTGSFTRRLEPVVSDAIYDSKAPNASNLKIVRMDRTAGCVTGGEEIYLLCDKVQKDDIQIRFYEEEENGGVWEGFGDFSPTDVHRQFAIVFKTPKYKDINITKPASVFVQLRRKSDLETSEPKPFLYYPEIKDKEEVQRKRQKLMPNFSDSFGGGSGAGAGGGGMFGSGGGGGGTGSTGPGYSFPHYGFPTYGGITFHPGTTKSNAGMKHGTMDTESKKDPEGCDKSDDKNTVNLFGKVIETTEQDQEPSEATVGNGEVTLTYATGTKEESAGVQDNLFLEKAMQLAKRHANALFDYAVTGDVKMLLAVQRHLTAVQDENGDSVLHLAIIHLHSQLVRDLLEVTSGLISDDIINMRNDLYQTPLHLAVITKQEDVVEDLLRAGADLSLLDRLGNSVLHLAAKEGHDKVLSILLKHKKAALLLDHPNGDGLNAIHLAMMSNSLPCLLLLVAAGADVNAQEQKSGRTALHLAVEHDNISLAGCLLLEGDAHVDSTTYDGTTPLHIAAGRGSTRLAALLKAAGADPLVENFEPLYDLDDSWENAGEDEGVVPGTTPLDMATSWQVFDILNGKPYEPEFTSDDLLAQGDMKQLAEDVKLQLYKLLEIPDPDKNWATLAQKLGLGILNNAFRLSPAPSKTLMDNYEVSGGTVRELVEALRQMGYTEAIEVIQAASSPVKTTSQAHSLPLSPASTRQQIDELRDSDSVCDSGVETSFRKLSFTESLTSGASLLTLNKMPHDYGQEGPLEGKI

For `CN(Cc1cnc2nc(N)nc(N)c2n1)c1ccc(C(=O)N[C@@H](CCC(=O)O)C(=O)O)cc1`, the outcome in assay [1], in [2], in assay [3], in assay [4], in assay [5] and in [6] was inactive. Further, the outcome in [7] was “inactive”; in assay [8], “inactive”; with MYC, MYC (gene 4609), “inactive”; in [9] it was “inactive”; in assay [10], “inactive”; in assay [11], “inactive”. For the same molecule, the call in [12], in [15], in [16], in [17] and in assay [18] was inactive. Besides, the AC50 in [13] was 0.137 µM (active); in assay [14], 0.515 µM (active).
Take `OCC(CO)(CBr)CBr`: the result in assay [1], in assay [2], in assay [3], in assay [4], in [5] and in assay [6] was inactive. Further, the outcome was “inactive” in [7]; “inactive” in assay [8]; “inactive” with MYC, MYC (gene 4609); “inactive” in [9]; “inactive” in assay [10]; “inactive” in [19]. Further, the molecule was called inactive in assay [11], in [12], in assay [13], in [14], in assay [15] and in assay [16]. In addition, the molecule was called inactive in [17] and in [18].
With `CC(=O)Nc1ccc(O)cc1`, the result in [1], in assay [2], in [3], in [4], in [5] and in assay [6] was inactive. For the same molecule, the outcome in [7] is “inactive”; in assay [8], “inactive”; with MYC, MYC (gene 4609), “inactive”; in assay [9] it was “inactive”; in assay [10] it was “inactive”; in [11], “inactive”. Moreover, the call in assay [12], in assay [13], in assay [14], in assay [15], in assay [17] and in [18] was inactive.
With `N=C(N)c1ccc(OCCCCCOc2ccc(C(=N)N)cc2)cc1`, the AC50 in assay [1] was 29.3 µM (active); in [3], 31 µM (active); in assay [4], 12.6 µM (active); in assay [5] it was 3.64 µM (active); in assay [6], 68.9 µM (active); in assay [7], 3.63 µM (active). The AC50 was 26.1 µM (active) in [8]; 3.56 µM (active) in the assay with MYC, MYC (gene 4609); 26.6 µM (active) in assay [10]; 29.1 µM (active) in assay [19]; 28.4 µM (active) in [11]; 29.9 µM (active) in [12]. The half-maximal activity concentration (AC50) in [13] was 6.6 µM (active); in assay [15], 43.8 µM (active); in assay [16], 10.1 µM (active); in [17], 56.2 µM (active); in assay [18], 29 µM (active). In assay [2], the molecule was called inactive.

As usually defined, the AC50 is the concentration at which the activity in the assay is half-maximal.
